Bioassay records (PubChem BioAssay)
The sample as a whole holds a higher share of hits than the screen did.
VACV E9 pol inh – inhibitors of vaccinia virus processive DNA synthesis (E9 polymerase); normalized absorbance, % (test concentration not listed); in vitro processive DNA synthesis, absorbance read-out; active compounds read low; 46,000 tested, 0.94% active; in the data active means normalized absorbance mostly below about 85%, no sharp cut-off; inactive means mostly above about 86%
An asterisk follows results filed as active; ! = repeats disagree.

SMILES	VACV E9 pol inh
COc1ccc(N=c2cc(-c3ccc(OC)cc3)oc3ccc(O)cc23)cc1	63*
Cc1ccc(-n2nnnc2-c2nc3ccccc3s2)cc1	111
CS[C@H](C)[C@H](OC(C)=O)C(=O)N(C)CCN(C)C (tested in a mixture with another compound)	15*
Cc1cc(N=Cc2cc(Cl)cc(Cl)c2O)no1	56*
CNC(=O)CCc1nc(-c2ccccc2)no1	117
OC(COc1ccccc1Br)CN1CCNCC1 (stereo not drawn)	97
CC1(c2ccccc2)CC(C)(C)N2C(=O)/C(=C3\SC(=O)NC3=O)c3cccc1c32 (stereo not drawn)	101
Cc1ccc(NC(=S)Nc2ccc(N3CCOCC3)cc2)cc1C	101
Cc1nnc(NC(=O)c2ccccc2C(F)(F)F)s1	95
CCC1CCCCN1C(=O)CSc1ncnc2ccccc12 (stereo not drawn)	107
[O-][n+]1ccccc1SC/C=C/c1ccccc1	98
COc1ccc(C(=O)Nc2ccc3c(c2)C(=O)N(CCC(=O)O)C3=O)cc1	99
Cc1ccc(C(=O)Nc2c3c(nn2-c2ccccc2)CSC3)cc1	100
CCN(CC)CCCNc1nc2cc(OC)c(OC)cc2c2nc(-c3ccccc3)nn12	34*
Nc1cccc(NC(=O)CCC(=O)O)c1	72*
c1ccc(-c2cc3c(N4CCc5ccccc54)ncnc3s2)cc1	102
Cc1ccccc1C1CC(=O)c2c(ccc3ccccc23)N1 (stereo not drawn)	99
Cn1nnnc1SCC1=C(C(=O)O)N2C(=O)C(NC(=O)C(O)c3ccccc3)C2SC1 (stereo not drawn)	64*
Nc1nonc1C(=O)NCc1ccco1	100
CN1CCN(c2nc(-c3ccccc3)c3ccccc3n2)CC1	101
O=C(O)CCC(=O)Nc1cccc(-c2nc3ccccc3[nH]2)c1	99
NC(=O)NC(=O)CC1Nc2ccccc2NC1=O (stereo not drawn)	99
CC(=O)Oc1c(Sc2ccccc2)c(C)nn1-c1ccccc1	77*
CCSc1ncc(CO)n1C	92
CN(C)C(=S)SCN1CCCCCC1=O	94
SMILES	VACV E9 pol inh
COc1ccc(/C=C/C(=O)Nc2noc3ccccc23)cc1OC	112
N#Cc1ccccc1NC(=O)COC(=O)Cc1ccc(Br)cc1	98
Cc1nn(C(C)(C)C)c(OC(=O)c2ccccc2)c1Sc1ccccc1	88
CCS(=O)(=O)C1=NSC2=NC(=O)/C(=C\c3ccc(OCc4ccc(C)cc4)c(OC)c3)C(=N)N21	96
O=C(Nc1ccc(-c2ccccc2)oc1=O)c1ccccc1	105
CCSC1=C(C#N)C(=O)NC(c2ccc(OC)cc2)S1 (stereo not drawn)	101
Cc1ccc(C)n1-c1nnc(N2CCCC(C(=O)O)C2)s1 (stereo not drawn)	91
CCN(CC)CCCC(C)Nc1c2ccc(Cl)cc2nc2ccc(OC)cc12 (stereo not drawn)	15*
Cc1cc(=O)oc2c(CN3CCCCC3)c(O)ccc12	100
CC(=O)n1c2ccccc2c2c(-c3ccccc3)c(N3CCOCC3)sc21	98
O=C(/C=C/c1ccccc1)NC1CC1	100
Cc1ccccc1OCC(=O)Nc1ccccc1Nc1ccccc1	106
CC12CCCCC1CCC2NCCCCCCN1C(=O)C=CC1=O (stereo not drawn) (tested in a mixture with another compound)	99
O=C(NCC12CC3CC(CC(C3)C1)C2)C1CCCCC1C(=O)OCC(F)(F)F (stereo not drawn)	100
O=C(OCCN1CCCC1=O)c1ccco1	102
CCN1CCCC1CNC(=O)c1noc2c1COc1ccc(C)cc1-2 (stereo not drawn)	63*
CC(=O)n1c2ccccc2c2nc(N)sc21	64*
Cc1ccc2[nH]c(-c3ccccc3)c(CN3CCCC3)c(=O)c2c1	100
N#Cc1ccsc1NC(=O)c1ccc2ncsc2c1	108
CCN(CC)CCOc1ccc2c(c1)C(=O)c1cc(OCCN(CC)CC)ccc1-2	30*
CCc1ccc(N2Cc3ccccc3C2=N)cc1	99
Cc1ccc2oc(=O)c3cc(C(=O)N4CCN(c5ccc(F)cc5)CC4)sc3c2c1	101
COc1ccc(-c2nc3ccccc3n2C(=O)c2ccccc2C(=O)O)cc1	98
CC1=NN(c2ccccc2)C(=O)/C1=C/c1cn(CC(O)CN2CCCCC2)c2ccccc12 (stereo not drawn)	32*
Cc1ccc2[nH]c(=O)c(CN(C3CCCCC3)S(=O)(=O)c3ccccc3)cc2c1	101
SMILES	VACV E9 pol inh
COc1cc2c(cc1OC)C(c1ccccc1)CC(=O)N2 (stereo not drawn)	85
CCCNC1C2CC3CC(C2)CC1C3 (stereo not drawn)	105
CC(C)(CO)NCC(O)Cn1c2ccccc2c2ccccc21 (stereo not drawn)	65*
CCOC(=O)N1CCC(NS(=O)(=O)c2ccc3[nH]c4c(c3c2)CCCC4)CC1	104
Cc1ccc2nc(Cl)c3cc(C(=O)N(CCN(C)C)Cc4ccco4)sc3c2c1	53*
O=S(=O)(Nc1ccc(-c2ccno2)cc1)c1ccc(-n2cccn2)cc1	93
O=C(O)c1ccccc1OCC(=O)N1CCCC1	101
CCOC(=O)Cc1[nH]nc2c1C(c1ccc(Cl)cc1)C(C#N)=C(N)O2 (stereo not drawn)	108
CC(C)Nc1ccc(Nc2ccccc2)cc1	96
O=C(Nc1ccc(C(F)(F)F)nc1OCc1ccccc1)c1ccccc1	100
CC(C)N(Cc1nc(-c2ccccc2)no1)C(=O)C1CCCCC1	99
N#Cc1c(CCl)cc(=O)n2c1sc1ccccc12	91
N/C(=N\O)c1cccc(/C(N)=N/O)n1	100
O=C(O)C(Br)(Cc1ccccc1)C(=O)O	109
COc1ccc(-c2cn3c4ccccc4nc3n2CCO)cc1	106
CCOC(=O)c1c(C)n(C)c2ccc(OCCN(C)C)cc12	65*
C=CCON1C(=O)C2C3C=CC(O3)C2C1=O (stereo not drawn)	101
O=C(CSC1CCCCC1)N1CCOCC1	99
OC1C(c2ccccc2)=NNC1c1ccccc1 (stereo not drawn)	105
Cc1ccc(-c2noc(CN(C3CCCCC3)S(=O)(=O)c3ccccc3)n2)cc1	64*
O=C(O)CNC(=S)N(Cc1ccccc1)Cc1cccs1	88
CCc1nc2c(cnn2-c2ccc(F)cc2)c(=O)n1-c1ccc(OC)c(Cl)c1	102
CCOC(=O)n1ncc(C#N)c1N	100
Fc1ccc(C2Nc3ccc(OC(F)(F)F)cc3C3C=CCC32)cc1 (stereo not drawn)	97
CCN(CC)CC(O)Cn1c(-c2ccc(OC)cc2)cc2ccccc21 (stereo not drawn)	100
CC(=O)N[C@@H](CC(C)C)C(=O)N[C@@H](CC(C)C)C(=O)N[C@H](C=O)CCCN=C(N)N	100
